Only some compounds are listed: those with a hit (about 2.8% of all), similar ones and a draw of the others.
FEN1 inh = inhibitors of human flap endonuclease 1 | P39748 | Potency, µM (titrated, usually from 114 µM), inactives show at the top dose activity change, negative = inhibition, usual class: inhibitors | Recombinant FEN1 flap cleavage, fluorescence, 15 min | hit rate 0.35% among 390,000; note: potency is the fitted concentration of half-maximal effect; % is set by controls: 0 for no effect and ±100 for the full control effect; nearly all actives have a fitted effect of over 65% in size
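Reaction started by adding substrate (50 nM final) to 10 nM enzyme after 15 min room-temperature compound preincubation. Reads at 0 and 15 min, with data normalized and fitted to a four-parameter Hill equation.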
PI5P4Ka inh = blocks human PI5P4K alpha kinase activity. P48426. PI5P4Kalpha enzyme, ADP-Glo luminescence, 60 min; hits give low values. max response, %. hit rate 1.2% among 330,000. AID 652105; active = max response of -50% or lower; inconclusive = between -30% and -50%; inactive = -30% or higher; note: value at the top dose of about 77 µM; % is set by controls: 0 for no effect and ±100 for the full control effect
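Controls without substrate or without enzyme flank wells where PI5P4Kalpha converts substrate using 5 microM ATP (final). Incubation lasts 60 minutes at room temperature; ADP formed is read by ADP-Glo luminescence.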
POLI inh = DNA polymerase iota (human) inhibition; Pol iota fluorescent replication assay, 10 min; Q9UNA4; Potency, µM (doses to about 115 µM), without a hit: top-dose activity, negative = inhibition, most hits filed as inhibitors; hit rate 1% among 390,000; note: potency is the fitted concentration of half-maximal effect
Target sequence (Q9UNA4 whole entry, looked up): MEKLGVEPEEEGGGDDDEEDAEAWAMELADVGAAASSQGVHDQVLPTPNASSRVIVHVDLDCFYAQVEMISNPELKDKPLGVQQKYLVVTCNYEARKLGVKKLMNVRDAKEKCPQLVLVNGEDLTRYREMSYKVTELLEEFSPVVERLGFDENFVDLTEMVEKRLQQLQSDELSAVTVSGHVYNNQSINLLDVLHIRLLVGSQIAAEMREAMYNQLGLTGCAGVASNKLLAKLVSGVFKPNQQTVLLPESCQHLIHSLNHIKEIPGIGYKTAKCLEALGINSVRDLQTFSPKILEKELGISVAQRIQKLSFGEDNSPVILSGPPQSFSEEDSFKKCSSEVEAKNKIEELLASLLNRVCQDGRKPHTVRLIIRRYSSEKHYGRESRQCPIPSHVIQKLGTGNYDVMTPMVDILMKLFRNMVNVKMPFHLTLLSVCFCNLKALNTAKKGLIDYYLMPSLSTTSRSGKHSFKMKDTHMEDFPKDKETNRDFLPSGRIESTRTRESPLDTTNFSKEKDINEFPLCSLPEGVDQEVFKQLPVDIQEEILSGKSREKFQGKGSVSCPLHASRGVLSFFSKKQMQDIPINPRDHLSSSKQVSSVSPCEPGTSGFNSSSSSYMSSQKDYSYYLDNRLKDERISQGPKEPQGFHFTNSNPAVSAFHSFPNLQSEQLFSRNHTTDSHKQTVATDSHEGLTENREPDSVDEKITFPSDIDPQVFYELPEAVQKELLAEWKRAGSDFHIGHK
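Pol iota at 10 nM preincubated 15 min with compounds at room temperature; reaction started with fluorescent substrate, 50 nM final. Fluorescence read kinetically at 0 and 10 min; buffer-only wells as negative control.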
POLB inh = DNA polymerase beta (human) inhibition; hit rate 1.3% among 340,000; AID 485314; Potency, µM (titrated, usually from 114 µM), without a hit: at the highest dose activity change, negative = inhibition, usual class: inhibitors; P06746; Pol beta primer extension/strand displacement, fluorescence kinetic; note: potency is the fitted concentration of half-maximal effect; % is set by controls: 0 for no effect and ±100 for the full control effect
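Enzyme-only controls used 10 nM Pol beta; buffer lacking enzyme served as negative control. Compound preincubated 15 min, then 50 nM substrate added; 0 and 10 min reads at room temperature.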
Pol eta inh = inhibitors of human DNA polymerase eta; hit rate 1.2% among 390,000; Potency, µM (series often up to 114 µM), inactives show at the top dose activity change, negative = inhibition, usual class: inhibitors; Q9Y253; recombinant Pol eta, fluorescent DNA replication assay; note: potency is the fitted concentration of half-maximal effect; % is set by controls: 0 for no effect and ±100 for the full control effect
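Pol eta at 10 nM preincubated with compounds 15 min at room temperature; reaction started with fluorescent substrate (50 nM final) and read kinetically at 0 and 10 min.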
POLK inh = blocks human DNA polymerase kappa activity. purified Pol kappa, fluorescent DNA synthesis assay, 10 min. Potency, µM (top dose mostly 107 µM), without a hit: at the highest dose activity, negative = inhibition, most hits filed as inhibitors. hit rate 0.53% among 400,000. Q9UBT6; note: potency is the fitted concentration of half-maximal effect; % is set by controls: 0 for no effect and ±100 for the full control effect
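Enzyme at 10 nM met test compounds for 15 min at room temperature. Substrate addition (50 nM final) began the reaction, which was monitored by fluorescence at 0 and 10 min.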
ADP-Glo counter = interferes with ADP-Glo detection without enzyme present; 1,100 tested, under 10 active; shares compounds with PI5P4Ka inh; ADP-Glo detection counter-screen, luciferase luminescence, no enzyme; Potency, µM (series often up to 76.9 µM), inactives show at the top dose activity change, negative = inhibition, actives largely listed as inhibitors; AID 743285
The depositor's hits bear a star; ? = inconclusive; · = no result shown; ! = repeats disagree; [ ] = dose if it differs, or a comment. Unless noted, calls come from the whole dose curve; as a rule, active = well fitted curve in the direction sought with a large enough effect; inconclusive = small, poorly fitted or top-dose-only effect, or another doubt; inactive = no such curve, though single readings can be large; an effect the other way counts as inactive or inconclusive.

SMILES | FEN1 inh | PI5P4Ka inh | POLI inh | POLB inh | Pol eta inh | POLK inh | ADP-Glo counter
Cc1cc(NS(=O)(=O)c2ccc(NC(=O)COc3ccc(Br)cc3)cc2)nc(C)n1 | ? | -54* | -1% | 2% | 4% | -24% | -1%
COC/C=C/C1=CC2=CC(=O)C(C)(OC(=O)c3cnc4ccccc4n3)C(=O)C2=CN1CCOC (stereo unspecified) | -7% | -13 | ? | · | 12% | -11% | ·
CCOc1ccc(S(=O)(=O)N(C(=O)c2ccco2)c2cc3sc(=O)oc3c3ccccc23)cc1 | 1% | -58* | ? | 0% | -19% | -8% | 2%
O=C(O)c1cccc(-n2cc(-c3cccc(C(F)(F)F)c3)cn2)c1 | -4% | -62* | ? | 1% | 3% | -16% | -4%
CCCCc1ccc(NC(=S)NCc2ccccc2OC)cc1 | -5% | 1 | 23% | 1% | -1% | -10% | ·
CCN1C[C@@H]2[C@@H]3C(=O)N(Cc4ccccc4)C(=O)[C@@H]3[C@](C)(C1=O)N2C(=O)c1ccc(Cl)c(Cl)c1 | 14% | 1 | -24% | · | -22% | -8% | ·
Cc1cnc(NC(=O)c2sc(Nc3ccccc3)nc2N)o1 | -17% | -55* | -8% | 7% | -7% | -7% | 0%
O=C(CCCCCNC(=O)N1CCn2c1nc1ccccc12)NCc1ccccc1 | 12% | -4 | -22% | 0% | -2% | -2% | ·
Cc1sc(NC(=O)C2C3C=CC(C3)C2C(=O)O)c(C(N)=O)c1-c1ccc(C(C)C)cc1 (stereo unspecified) | 1% | -1 | -5% | 3% | -16% | -11% | ·
O=C(O)CCC(=O)N1CCC(n2nnc3cc(C(F)(F)F)ccc32)CC1 | -5% | -24 | ? | 7% | ? | -30% | 2%
CC1CCc2c(sc3ncnc(NS(=O)(=O)c4cccs4)c23)C1 (stereo unspecified) | -4% | -55* | 6% | 27% | -17% | -3% | 2%
COC(=O)c1ccccc1NC(=O)CN1CCC(n2nnc3cc(C(F)(F)F)ccc32)CC1 | 8% | ? | -15% | 0% | -16% | -4% | 4%
COc1ccc(NS(=O)(=O)c2ccc(N)c(C(=O)O)c2)cc1 | 7% | 6 | 1% | -1% | 2% | -1% | ·
COc1ccc(-c2cc(C(F)F)n3ncc(C(=O)n4ccnc4C)c3n2)cc1 | 2% | -26 | -22% | -29% | -18% | -3% | 3%
O=C(NC1CC1)c1ccc(NC(=O)C2CCC2)cc1 | ? | -51* | -22% | · | -1% | -10% | -4%
NC(=S)c1cc2ccc(O)cc2oc1=O | -14% | -72* | ? | 18% | 1% | -30% | -7%
CCCn1c(C)cc(-c2csc(N)n2)c1C | ? | -58* | ? | -5% | -8% | -9% | -8%
Cc1ccc(-c2csc(NC(=O)c3ccc(F)cc3)c2C(=O)O)cc1 | 7% | -61* | -11% | -3% | -16% | 4% | 1%
c1ccc(-n2nnc3ccccc32)cc1 | 2% | -1 | 30% | 6% | -5% | 19% | ·
COc1cc(OC)c(NC(=O)c2nn(-c3ccc(C)cc3)c(=O)c3c2c2ccccc2n3C)cc1Cl | -1% | · | 1% | 37% | · | 2% | ·
COC(=O)c1ccc(CSc2nnc3ccc4ccccc4n23)cc1 | -4% | · | 21% | 3% | -9% | -3% | ·
O=c1[nH]c(N2CCOCC2)cc2ccccc12 | 16% | -3 | ? | · | -9% | -32% | -5%
N#Cc1c(SCC(=O)Nc2cccc(C(F)(F)F)c2)sc2c(O)cc(=O)[nH]c12 | 25µM* | -103* | ? | 44% | 20µM* | 25µM* | -1%
COc1ccc(C(=O)c2sc(Nc3ccccc3F)nc2N)cc1 | ? | -81* | 0% | 8% | -23% | -6% | -1%
COc1ccc2cc(C(N)=O)/c(=N\NC(=O)c3ccccc3)oc2c1 | ? | -7 | -13% | 1% | 0% | -16% | ·
SMILES | FEN1 inh | PI5P4Ka inh | POLI inh | POLB inh | Pol eta inh | POLK inh | ADP-Glo counter
NC(Cc1ccc(C(F)(F)F)cc1)c1csc(NC(=O)Nc2ccccc2)n1 (stereo unspecified) | · | -56* | · | · | · | · | -2%
CCOc1cc(C(=O)N2CCC(CC3CC(c4ccc(Cl)cc4)=NO3)(C(=O)NCC3CCCCC3)CC2)cc(OCC)c1OCC (stereo unspecified) | 9% | 7 | 73% | 1% | -24% | 10% | ·
Cc1cn(CCOc2ccc(Cl)cc2)c(=O)[nH]c1=O | 16% | 15 | 9% | 23% | 2% | -13% | ·
O=C(c1ccco1)N1CCC2(CC1)CCN(c1ccccn1)CC2 | · | · | · | · | · | 0%[60.1 µM] | ·
Cc1c(C(=O)Nc2ccc3c(c2)OCCO3)sc2ncnc(N3CCCCC3C)c12 (stereo unspecified) | -4% | · | 7% | 4% | -25% | -3% | -3%
CCn1c(CC(=O)Nc2ccccc2F)nnc1SCC(=O)NC1CCCCC1 | -8% | -29 | ? | 2% | ? | ? | -6%
Nc1nc(N)c2c(ccc3c2ccn3Cc2cccc([N+](=O)[O-])c2)n1 | · | -61* | · | · | · | · | 1%
NC(=O)c1c(NC(=O)c2cc3ccccc3o2)sc2c1CCC2 | 0% | -56* | ? | 50µM* | ? | -32% | -14%
CCN(CC)C(=O)c1[nH]cnc1C(=O)Nc1ccc(OC)cc1 | 0% | 0 | 2% | 28% | -11% | 22% | -8%
Cc1ccc(-c2cc3c(n2-c2ccc(C(=O)O)cc2)CCCC3=O)cc1 | 4% | -78* | -2% | 42% | ? | -6% | -6%
Cc1c(Cl)cccc1NC(=O)Cn1nnc(C(=O)NCc2cccs2)c1N | 3% | ? | 89µM* | ? | 79µM* | -26% | -7%
Cc1cc(NC(=O)c2sc(Nc3ccc(F)cc3)nc2N)no1 | 14% | -54* | -11% | ? | -18% | -3% | 3%
Cc1ccc(NC(=O)c2ccc(-n3c(C)nnc3C)cc2)cc1F | 18% | · | -7% | -7% | -3% | -9%[60.1 µM] | ·
CN(C)S(=O)(=O)c1cccc(NC(=O)c2cc3c(=O)n4ccccc4nc3s2)c1 | -2% | -1 | 1% | 12% | -5% | -5% | ·
CNC(=O)C1CCC(Cn2c(=O)c3sccc3n(CC(=O)NCc3cccc(OC)c3)c2=O)CC1 (stereo unspecified) | 17% | · | 3% | 4% | -11% | -26% | ·

High-throughput results: PubChem BioAssay, National Center for Advancing Translational Sciences (NCATS)
